From PubChem BioAssay AID1159580 (chemical genetic matrix, 2015)
Out of some 5,500 compounds screened, about 2,000 (36%) were called active. Roughly 18% stayed inconclusive and do not appear here. Rule as the data show it: active = normalized growth mostly below about 0.91 (no sharp cut-off); inconclusive = no clear call, values can overlap the other calls; inactive = mostly above about 0.92. The list shows a part of the results.

Assay: chemical genetic growth profiling, strain panel (AID 1159580);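 also: tested at 20 µM; growth read once vehicle control cultures reached saturation at 30 °C; 1 = growth at the plate median or of vehicle wells; lower values mean less growth of the strain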
Details: growth OD

Measured: normalized growth

CN(C(=O)CN(CCO)CC(=O)N(C)C(C)(C)Cc1ccccc1)C(C)(C)Cc1ccccc1
inactive: S. cerevisiae deletion strains, locus YJR066W, strain TOR1, hits give low values 0.977 | S. cerevisiae deletion strains, locus YJR075W, strain HOC1, hits give low values 0.979 | S. cerevisiae deletion strains, locus YKL009W, strain mrt4, hits give low values 0.965 | S. cerevisiae deletion strains, locus YKL068W, hits give low values 0.979 | S. cerevisiae deletion strains, locus YKL085W, strain MDH1 (second series), hits give low values 0.971 | S. cerevisiae deletion strains, locus YKL085W, strain MDH1, hits give low values 0.971 | S. cerevisiae deletion strains, locus YKL160W, strain elf1, hits give low values 1.01 | S. cerevisiae deletion strains, locus YKL190W, strain CNB1, hits give low values 0.992 | S. cerevisiae deletion strains, locus YKR001C, strain vps1, hits give low values 0.998 | S. cerevisiae deletion strains, locus YKR026C, strain gcn3, hits give low values 1.02 | S. cerevisiae deletion strains, locus YKR091W, strain srl3, hits give low values 0.999 | S. cerevisiae deletion strains, locus YLL001W, strain dnm1, hits give low values 1.02 | S. cerevisiae deletion strains, locus YLL026W, hits give low values 1.02 | S. cerevisiae deletion strains, locus YLL041C, strain sdh2, hits give low values 1.01 | S. cerevisiae deletion strains, locus YLR027C, strain aat2, hits give low values 1.02 | S. cerevisiae deletion strains, locus YLR039C, strain RIC1, hits give low values 1.03 | S. cerevisiae deletion strains, locus YLR058C, strain SHM2, hits give low values 0.997 | S. cerevisiae deletion strains, locus YLR102C, strain apc9, hits give low values 0.986 | S. cerevisiae deletion strains, locus YLR113W, strain HOG1, hits give low values 0.987 | S. cerevisiae deletion strains, locus YLR221C, strain rsa3, hits give low values 0.993 | S. cerevisiae deletion strains, locus YLR258W, strain gsy2, hits give low values 1 | S. cerevisiae deletion strains, locus YLR262C, strain YPT6 (second series), hits give low values 1.03 | S. cerevisiae deletion strains, locus YLR262C, strain YPT6, hits give low values 1.02 | S. cerevisiae deletion strains, locus YLR268W, strain sec22, hits give low values 0.962 | S. cerevisiae deletion strains, locus YLR320W, strain mms22, hits give low values 0.99 | S. cerevisiae deletion strains, locus YLR330W, strain CHS5, hits give low values 0.984 | S. cerevisiae deletion strains, locus YLR342W, strain FKS1 (second series), hits give low values 0.985 | S. cerevisiae deletion strains, locus YLR342W, strain FKS1, hits give low values 1.01 | S. cerevisiae deletion strains, locus YLR357W, strain rsc2, hits give low values 1.01 | S. cerevisiae deletion strains, locus YLR370C, strain arc18, hits give low values 1.02 | S. cerevisiae deletion strains, locus YLR371W, strain rom2, hits give low values 0.978 | S. cerevisiae deletion strains, locus YLR384C, strain iki3, hits give low values 1.01 | S. cerevisiae deletion strains, locus YLR418C, strain cdc73, hits give low values 0.989 | S. cerevisiae deletion strains, locus YML016C, strain PPZ1, hits give low values 0.994 | S. cerevisiae deletion strains, locus YML032C, strain rad52, hits give low values 0.98 | S. cerevisiae deletion strains, locus YML120C, strain ndi1, hits give low values 1.02 | S. cerevisiae deletion strains, locus YML124C, strain tub3, hits give low values 0.989 | S. cerevisiae deletion strains, locus YMR058W, strain fet3, hits give low values 1.02 | S. cerevisiae deletion strains, locus YMR078C, strain ctf18, hits give low values 0.974 | S. cerevisiae deletion strains, locus YMR125W, strain sto1, hits give low values 1.02 | S. cerevisiae deletion strains, locus YMR129W, hits give low values 1.01 | S. cerevisiae deletion strains, locus YMR205C, strain PFK2, hits give low values 1 | S. cerevisiae deletion strains, locus YMR223W, strain ubp8, hits give low values 0.97 | S. cerevisiae deletion strains, locus YMR231W, strain pep5, hits give low values 1.01 | S. cerevisiae deletion strains, locus YMR263W, strain SAP30, hits give low values 0.995 | S. cerevisiae deletion strains, locus YMR307W, strain GAS1, hits give low values 0.835 | S. cerevisiae deletion strains, locus YNL067W, strain RPL9B, hits give low values 0.994 | S. cerevisiae deletion strains, locus YNL071W, strain lat1, hits give low values 1.01 | S. cerevisiae deletion strains, locus YNL153C, strain GIM3, hits give low values 1.03 | S. cerevisiae deletion strains, locus YNL183C, strain NPR1, hits give low values 0.944 | S. cerevisiae deletion strains, locus YNL209W, strain ssb2, hits give low values 1.01 | S. cerevisiae deletion strains, locus YNL233W, strain BNI4, hits give low values 0.987 | S. cerevisiae deletion strains, locus YNL248C, strain rpa49, hits give low values 1 | S. cerevisiae deletion strains, locus YNL250W, strain rad50, hits give low values 0.996 | S. cerevisiae deletion strains, locus YNL271C, strain bni1, hits give low values 0.982 | S. cerevisiae deletion strains, locus YNL298W, strain CLA4, hits give low values 0.983 | S. cerevisiae deletion strains, locus YNL307C, strain MCK1, hits give low values 0.99 | S. cerevisiae deletion strains, locus YNL322C, strain KRE1 (second series), hits give low values 1.01 | S. cerevisiae deletion strains, locus YNR049C, strain mso1, hits give low values 1.02 | S. cerevisiae deletion strains, locus YNR052C, strain pop2, hits give low values 0.972 | S. cerevisiae deletion strains, locus YOL006C, strain TOP1, hits give low values 1.05 | S. cerevisiae deletion strains, locus YOL012C, strain htz1 0.857 | S. cerevisiae deletion strains, locus YOL147C, strain pex11, hits give low values 0.987 | S. cerevisiae deletion strains, locus YOR001W, strain rrp6, hits give low values 0.992 | S. cerevisiae deletion strains, locus YOR061W, strain CKA2, hits give low values 0.992 | S. cerevisiae deletion strains, locus YOR069W, strain VPS5, hits give low values 0.991 | S. cerevisiae deletion strains, locus YOR070C, strain gyp1, hits give low values 1.02 | S. cerevisiae deletion strains, locus YOR080W, strain dia2, hits give low values 1.01 | S. cerevisiae deletion strains, locus YOR083W, strain WHI5, hits give low values 1 | S. cerevisiae deletion strains, locus YOR106W, strain vam3, hits give low values 1.02 | S. cerevisiae deletion strains, locus YOR136W, strain idh2, hits give low values 0.984 | S. cerevisiae deletion strains, locus YOR144C, strain elg1, hits give low values 0.99 | S. cerevisiae deletion strains, locus YOR184W, strain ser1, hits give low values 0.976 | S. cerevisiae deletion strains, locus YOR231W, strain MKK1, hits give low values 0.991 | S. cerevisiae deletion strains, locus YOR265W, strain rbl2, hits give low values 1.02 | S. cerevisiae deletion strains, locus YOR270C, strain vph1, hits give low values 1.09 | S. cerevisiae deletion strains, locus YOR290C, strain snf2, hits give low values 1.01 | S. cerevisiae deletion strains, locus YOR316C, strain cot1, hits give low values 0.971 | S. cerevisiae deletion strains, locus YPL051W, strain arl3, hits give low values 0.999 | S. cerevisiae deletion strains, locus YPL078C, strain atp4, hits give low values 1.01 | S. cerevisiae deletion strains, locus YPL106C, strain sse1, hits give low values 0.991 | S. cerevisiae deletion strains, locus YPL240C, strain hsp82, hits give low values 1 | S. cerevisiae deletion strains, locus YPL256C, strain CLN2, hits give low values 0.98 | S. cerevisiae deletion strains, locus YPR119W, strain clb2, hits give low values 0.974 | S. cerevisiae deletion strains, locus YPR141C, strain kar3, hits give low values 0.981 | S. cerevisiae deletion strains, locus YPR163C, strain tif3, hits give low values 0.969 | S. cerevisiae deletion strains, locus YPR167C, strain met16, hits give low values 0.969 | S. cerevisiae deletion strains, strain wtn01, hits give low values 0.985 | S. cerevisiae strains, strain wild type, hits give low values 0.991
